Data taken from PubChem BioAssay (NCI).
Compounds without any hit were thinned out: in the full panel of roughly 83,000, 20% have a hit.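 Negative percent growth values reflect cell death: -40 means 40% of the cells present at the start died, and -100 means all died.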 Unmarked numbers belong to inactive results. Calls of active or inactive are those of the source. The calls were made as follows: active = growth percent below 10; inactive = the rest.

How the values were obtained:
Experiment in all cases: NCI-60 one-dose screen, 48 h (100 = growth as untreated, 0 = no growth, -100 = all killed)
Details in all cases: 10 µM unless noted
NCI-H23 lung = test system: NCI-H23 lung
NCI-H226 lung = test system: NCI-H226 lung
NCI-H322M lung = test system: NCI-H322M lung
HOP-62 NSCLC = test system: HOP-62 NSCLC
NCI-H460 lung = test system: NCI-H460 lung
HOP-92 NSCLC = test system: HOP-92 NSCLC
NCI-H522 lung = test system: NCI-H522 lung
A549/ATCC NSCLC = test system: A549/ATCC NSCLC
786-0 renal = test system: 786-0 renal
COLO 205 colon = test system: COLO 205 colon
DU-145 prostate = test system: DU-145 prostate
K-562 leukemia = test system: K-562 leukemia
MALME-3M melanoma = test system: MALME-3M melanoma
MDA-MB-231 breast = test system: MDA-MB-231 breast
RXF 393 renal = test system: RXF 393 renal
SF-268 CNS = test system: SF-268 CNS
SF-295 CNS = test system: SF-295 CNS
SF-539 CNS = test system: SF-539 CNS
UACC-257 melanoma = test system: UACC-257 melanoma
M14 melanoma = test system: M14 melanoma

| Compound | growth (NCI-H23 lung) | growth (NCI-H226 lung) | growth (NCI-H322M lung) | growth (HOP-62 NSCLC) | growth (NCI-H460 lung) | growth (HOP-92 NSCLC) | growth (NCI-H522 lung) | growth (A549/ATCC NSCLC) | growth (786-0 renal) | growth (COLO 205 colon) | growth (DU-145 prostate) | growth (K-562 leukemia) | growth (MALME-3M melanoma) | growth (MDA-MB-231 breast) | growth (RXF 393 renal) | growth (SF-268 CNS) | growth (SF-295 CNS) | growth (SF-539 CNS) | growth (UACC-257 melanoma) | growth (M14 melanoma) |
| --- | --- | --- | --- | --- | --- | --- | --- | --- | --- | --- | --- | --- | --- | --- | --- | --- | --- | --- | --- | --- |
| CC(=O)Nc1ccc(C=Nc2ccc3ccccc3c2)cc1 | 105% | 100% | 111% | 114% | 111% | 81.6% | 13.5% | 106% | 106% | 115% | 112% | 105% | 111% | 109% | 108% | 105% | 119% | 107% | 103% | 97% |
| Cc1ccc(NC(=O)N[C@@H](Cc2cc(F)cc(F)c2)C(=O)N[C@@H]2C(=O)N3CCC[C@H]3C(=O)N3CCOC[C@H]3C(=O)N[C@@H](C)C(=O)N3C[C@H](C)C[C@H]3C(=O)O[C@H]2C)cc1 | 33.5% | 30.5% | 62.2% | 26.7% | 26.4% | 39.4% | 37.7% | 27.3% | 34.1% | 10% (active) | 31.2% | 17.2% | 33.6% | 9.97% (active) | 36.9% | 28.5% | 12.7% | 47.6% | 20.9% | 26.9% |
| COc1ncc(-c2ccc3nccc(C#CCCCCC(=O)NO)c3c2)cc1NS(=O)(=O)c1ccc(F)cc1F | 29.6% | 9.85% (active) | 7.5% (active) | 4.48% (active) | 6.53% (active) | -27.7% (active) | -21.7% (active) | -12.7% (active) | -14.5% (active) | -44.5% (active) | 12.4% | 17.3% | -40.5% (active) | -11.8% (active) | -56.6% (active) | -11.6% (active) | -9.35% (active) | -45.7% (active) | -16.4% (active) | -48.7% (active) |
| CC1(C)CC[C@]2(C(=O)O)CC[C@]3(C)C(=CC[C@@H]4[C@@]5(C)C/C(=C/c6cccnc6)[C@H](O)C(C)(C)[C@@H]5CC[C@]43C)[C@@H]2C1 | 6.1% [100 µM] (active) | -23% [100 µM] (active) | -17% [100 µM] (active) | -2.51% [100 µM] (active) | -16.7% [100 µM] (active) | -21.8% [100 µM] (active) | -8.98% [100 µM] (active) | 5.82% [100 µM] (active) | 5.39% [100 µM] (active) | -73% [100 µM] (active) | 5.35% [100 µM] (active) | 9.27% [100 µM] (active) | -30.1% [100 µM] (active) | -24.3% [100 µM] (active) | -37.4% [100 µM] (active) | 22.4% [100 µM] | -7.25% [100 µM] (active) | -26.8% [100 µM] (active) | -8.97% [100 µM] (active) | 3.32% [100 µM] (active) |
| O=[N+]([O-])c1ccc(O)c(-c2nc3ccccc3s2)c1 | 47.3% | 83.7% | 90.7% | 88.8% | 63.2% | -5.6% (active) | 58.6% | 84.2% | 73.8% | 103% | 86.8% | 52.7% | 44.7% | 75.3% | 107% | 76.1% | 53.9% | 99% | 83.5% | 83.2% |
| CCn1cc(-c2ccnc(NCCNS(=O)(=O)c3cccc4ccccc34)c2)c(-c2cccc(O)c2)n1 | 100% | 94.2% | 98.9% | 113% | 102% | 79.8% | 105% | 103% | 92.3% | 112% | 97.9% | 75.7% | 109% | 108% | 92.9% | 94.7% | 101% | 104% | 109% | 103% |
| COc1ccc(-c2cc(-c3ccc(OC)c(OC)c3)nc(SCCCCCC(=O)NO)n2)cc1 | 68.7% | 95.2% | 70.6% | 60.3% | 62.3% | 27.6% | 6.61% (active) | 85.7% | 94.1% | 36.8% | 58.8% | 26.1% | 19.4% | 42.2% | 42.1% | 82.3% | 72.9% | 55.4% | 41.8% | 47.7% |
